Here are results for 38 compounds from PubChem BioAssay (NCATS).

The structures appear in SMILES notation. Inconclusive results are not listed. The source made the active and inactive calls. The call rests on the fitted dose curve; in most records, active means well fitted curve in the direction sought with a large enough effect; inconclusive means small, poorly fitted or top-dose-only effect, or another doubt; inactive means no such curve, though single readings can be large; an effect the other way counts as inactive or inconclusive.

The target in experiment [1] is Furin (Homo sapiens) (UniProt P09958). As to the kind of experiment: Furin counterscreen qHTS for Zika virus inhibitors (AID 1347149). Further: nearly all actives have a fitted effect of over 70% in size. Further: potency means the concentration at half of the fitted maximal effect. Summed up: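 Counterscreen measures cleavage of 2 microM BOC-RVRR-AMC, below its ~15 microM Km, by 5 nM full-length human furin at pH 7.0 after a 15-min compound preincubation. Inhibition derives from the 15-min fluorescence increase at 37C.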

The subject of experiment [2] is Zika virus NS2B-NS3 protease. As to the kind of experiment: Primary screen GU AMC qHTS for Zika virus inhibitors (AID 1347154). Further: nearly all actives have a fitted effect of over 70% in size. Further: potency means the concentration at half of the fitted maximal effect. In short, it runs like this:
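Unlinked Zika NS2B hydrophilic domain–NS3 protease complex at 25 nM in 10 mM Tris-HCl pH 8.0, 0.01% Tween 20, with an AMC peptide substrate. Fluorescence change (340/450 nm) over 15 min at room temperature, normalized to controls, fitted to 4-parameter Hill.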
On the technique in general: qHTS replaces the single test concentration by a dilution series.

A short description of experiment [3]: qHTS of pediatric cancer cell lines to identify multiple opportunities for drug repurposing: Confirmatory screen for SK-N-SH cells (AID 1347129).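 Further: cells exposed to compound for 48 h before viability read; nearly all actives have a fitted effect of over 60% in size.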 Further: potency means the concentration at half of the fitted maximal effect. In short, it runs like this: (§1)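 Viability after 48 h compound treatment at 37C, 500-1,000 cells/well, read as ATP luminescence with CellTiter-Glo. Primary screens used 11-point (MIPE, 0.78 nM-46 µM) or 8-point (NPC, 0.59 nM-46 µM) final concentrations; follow-up screens used 11-point dilutions.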

A short description of experiment [4]: qHTS of pediatric cancer cell lines to identify multiple opportunities for drug repurposing: Confirmatory screen for OHS-50 cells (AID 1347128).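 Further: compound exposure lasted 48 h at 37 degrees C; nearly all actives have a fitted effect of over 55% in size.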 Further: potency means the concentration at half of the fitted maximal effect. Summed up: as §1
In experiment [5] the test system is Zika virus NS2B-NS3 protease (unlinked complex). As to the kind of experiment: Primary screen GU Rhodamine qHTS for Zika virus inhibitors: Unlinked NS2B-NS3 protease assay (AID 1347159). Further: nearly all actives have a fitted effect of over 60% in size. Further: potency means the concentration at half of the fitted maximal effect. Summed up: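 Percent inhibition came from the 15-min rise in Rhodamine110 fluorescence (1.5 microM substrate, ~15% conversion), normalized to no-inhibitor and no-enzyme wells and Hill-fitted. Unlinked protease, 25 nM, pH 8.0 Tris buffer; compounds up to 114 microM, 15-min preincubation.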

Experiment [6] is described as follows: Confirmatory screen GU Rhodamine qHTS for Zika virus inhibitors qHTS (AID 1347157). Further: potency means the concentration at half of the fitted maximal effect; nearly all actives have a fitted effect of over 70% in size. Summed up: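 Compounds, tested up to 114 microM, were incubated for 15 minutes with 25 nM unlinked NS2B-NS3 protease at pH 8.0. Cleavage of 1.5 microM Rhodamine110 substrate was then followed by fluorescence for 15 minutes.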
Experiment [7] is described as follows: ZIKV-mCherry secondary qHTS for Zika virus inhibitors (AID 1347158). Further: top concentration of the series differs between compounds. In short, it runs like this: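 Compounds were tested in Vero monkey kidney cells infected with recombinant mCherry-expressing Zika virus at MOI 1 for 48-72 h at 37 °C. Fixed cells were nuclear-stained and imaged, and infection rate was taken as the fraction of mCherry-positive cells.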

Sequence of Furin (Homo sapiens) (P09958 whole entry, looked up): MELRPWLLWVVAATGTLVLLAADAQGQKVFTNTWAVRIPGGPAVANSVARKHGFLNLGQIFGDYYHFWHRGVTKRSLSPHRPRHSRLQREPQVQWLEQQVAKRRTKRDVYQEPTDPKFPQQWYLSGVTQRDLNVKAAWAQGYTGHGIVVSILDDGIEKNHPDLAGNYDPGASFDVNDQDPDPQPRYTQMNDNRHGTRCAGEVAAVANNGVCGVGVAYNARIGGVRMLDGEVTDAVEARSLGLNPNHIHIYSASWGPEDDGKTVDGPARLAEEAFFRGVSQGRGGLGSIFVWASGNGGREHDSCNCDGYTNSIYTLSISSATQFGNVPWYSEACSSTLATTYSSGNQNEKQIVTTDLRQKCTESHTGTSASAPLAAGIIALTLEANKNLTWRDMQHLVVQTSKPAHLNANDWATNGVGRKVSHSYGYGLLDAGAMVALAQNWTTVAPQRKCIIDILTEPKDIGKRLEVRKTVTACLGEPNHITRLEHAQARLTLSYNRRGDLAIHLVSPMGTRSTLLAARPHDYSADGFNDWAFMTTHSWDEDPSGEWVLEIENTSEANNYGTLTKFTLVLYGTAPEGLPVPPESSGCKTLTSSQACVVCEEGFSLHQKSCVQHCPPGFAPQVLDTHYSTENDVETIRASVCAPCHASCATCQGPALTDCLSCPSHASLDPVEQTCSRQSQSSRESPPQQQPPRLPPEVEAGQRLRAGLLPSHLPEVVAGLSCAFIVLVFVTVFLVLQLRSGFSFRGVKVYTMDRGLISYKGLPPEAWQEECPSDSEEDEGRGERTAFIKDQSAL

For `CCN(CC)CCCCNc1ncc2cc(-c3cc(OC)cc(OC)c3)c(NC(=O)NC(C)(C)C)nc2n1`, the Potency was 24.1 µM (active) in experiment [1] and 21.5 µM (active) in experiment [2].

For the compound `Cc1cc(C(=O)N2CCN(c3cccc(Cl)c3)CC2)n(-c2ccccc2)n1`, the Potency result in experiment [3] and in experiment [2] was “inactive” each time.

As for `COC(=O)c1ccc2c(C(=Nc3ccc(N(C)C(=O)CN4CCN(C)CC4)cc3)c3ccccc3)c(O)[nH]c2c1`, in experiment [4], the Potency is 14.7 µM (active). For the same compound, the Potency entry in experiment [2] and in experiment [5] was “inactive” each time.

Consider `CCNC(=O)Nc1ccc2ncc(Nc3ccc(C)cc3)nc2n1`, for which the Potency result in experiment [4] and in experiment [2] was “inactive” throughout. The Potency in experiment [5] was 25.1 µM (active).

With `Cc1c(CN2CCN(S(C)(=O)=O)CC2)sc2c(N3CCOCC3)nc(-c3cnc(N)nc3)nc12`, the Potency in experiment [4] was 2.33 µM (active). The Potency entry in experiment [2] and in experiment [5] was “inactive” throughout.

Take `N#Cc1c(O)c2c(-c3ccc(-c4ccccc4O)cc3)csc2[nH]c1=O`: the Potency result in experiment [1] and in experiment [7] was “inactive” in each case. Besides, the Potency was 8.57 µM (active) in experiment [2], 2.21 µM (active) in experiment [6] and 2 µM (active) in experiment [5].

For `Cc1ccc(C(=O)Nc2cccc(C(F)(F)F)c2)cc1-c1ccc2nc(NCCN3CCOCC3)ncc2c1`, the Potency in experiment [4] is 8.27 µM (active). In addition, the Potency entry in experiment [3] and in experiment [5] was “inactive” each time.

`COc1cc2nccc(Oc3ccc(NC(=O)C4(C(=O)Nc5ccc(F)cc5)CC4)cc3)c2cc1OC`: in experiment [4], the Potency was 20.8 µM (active). The Potency entry in experiment [2] and in experiment [5] was “inactive” throughout.

On to `C=CC(=O)Nc1cccc(Oc2nc(Nc3ccc(N4CCN(C)CC4)cc3OC)ncc2Cl)c1`, for which the Potency in experiment [3] is 18.7 µM (active). Also, the Potency entry in experiment [2] and in experiment [5] was “inactive” throughout.

Turning to `CC1(C)CCC(c2ccc(Cl)cc2)=C(CN2CCN(c3ccc(C(=O)NS(=O)(=O)c4ccc(N[C@H](CCN5CCOCC5)CSc5ccccc5)c(S(=O)(=O)C(F)(F)F)c4)cc3)CC2)C1`, in experiment [4], the Potency entry was “inactive”. Moreover, in experiment [5], the Potency is 2.24 µM (active).

`Cc1ccc(C(=O)Nc2ccc(CN3CCN(C)CC3)c(C(F)(F)F)c2)cc1C#Cc1cnc2cccnn12`: the Potency entry in experiment [4] and in experiment [5] was “inactive” in each case. Moreover, in experiment [2], the Potency is 34.1 µM (active).

For `C[C@@H](Oc1cc(-n2cnc3ccc(CN4CCN(C)CC4)cc32)sc1C(N)=O)c1ccccc1C(F)(F)F`, the Potency in experiment [4] was 0.0759 µM (active). The Potency result in experiment [2] was “inactive”.

In the case of `CCOc1cc2ncc(C#N)c(Nc3ccc(F)c(Cl)c3)c2cc1NC(=O)C=CCN(C)C`, the Potency in experiment [4] was 0.147 µM (active). For the same compound, the Potency entry in experiment [2] is “inactive”.

On to `Cc1cc(CN2CCN(c3c(Br)cnc4nc(-c5ccc(N6CCN(C)CC6)cc5)[nH]c34)CC2)no1`, for which the Potency in experiment [1] and in experiment [2] was 24.1 µM (active) throughout. The Potency result in experiment [7] and in experiment [5] was “inactive” each time.

On to `Nc1cc(C(F)(F)F)c(-c2cc(N3CCOCC3)nc(N3CCOCC3)n2)cn1`, for which the Potency in experiment [3] was 4.69 µM (active). Also, the Potency result in experiment [2] and in experiment [5] was “inactive” each time.

Take `CC1(C)OC2=C(C(=O)c3ccccc3C2=O)[C@H](NCc2ccccc2)[C@H]1O`: the Potency in experiment [4] was 7.37 µM (active). Also, the Potency entry in experiment [2] is “inactive”.

As to `CN1CCN(c2cc(C(=O)Nc3ccc4c(c3)-c3c(c(C(N)=O)nn3-c3ccc(F)cc3)CC4)c(Cl)cn2)CC1`, in experiment [4], the Potency is 23.3 µM (active). The Potency result in experiment [2] was “inactive”.

Regarding `CC(C)CC(=O)Nc1n[nH]c2c1CN(C(=O)C1CCN(C)CC1)C2(C)C`, the Potency in experiment [4] is 5.85 µM (active). Moreover, the Potency entry in experiment [2] and in experiment [5] was “inactive” each time.

Regarding `O=C(O)C1(Cc2cccc(Nc3nccs3)n2)CCC(Oc2cccc(Cl)c2F)CC1` (configuration not stated), the Potency in experiment [6] is 6.98 µM (active).

With `CC[C@H](CO)Nc1nc(NCc2ccccc2)c2ncn(C(C)C)c2n1`, the Potency result in experiment [2] is “inactive”.

In the case of `COCCOc1ccc2c(c1)ncn2-c1ccc2cccc(N3CCC(N)CC3)c2n1`, the Potency entry in experiment [2] and in experiment [5] was “inactive” each time.

Regarding `C1Cc2[nH]nc(-c3nn[nH]n3)c2C1`, the Potency result in experiment [2] and in experiment [5] was “inactive” throughout.

On to `N#CCNC(=O)c1ccc(-c2ccnc(Nc3ccc(N4CCOCC4)cc3)n2)cc1`, for which the Potency entry in experiment [2] and in experiment [5] was “inactive” throughout.

`Cc1cccc(C=NNc2cc(N3CCOCC3)nc(OCCc3ccccn3)n2)c1`: the Potency result in experiment [2] was “inactive”.

In the case of `CC(=O)SC[C@@H](C)C(=O)N1CCC[C@H]1C(=O)N[C@@H](Cc1ccccc1)C(=O)O`, the Potency result in experiment [2] is “inactive”.

Turning to `COC(=O)Nc1ccc(-c2nc(N3CCOCC3)c3cnn(C4CCN(Cc5cccnc5)CC4)c3n2)cc1`, the Potency result in experiment [2] and in experiment [5] was “inactive” each time.

For the compound `c1ccc2c(CCNc3ccc(Nc4ccncc4)cc3)c[nH]c2c1`, the Potency entry in experiment [2] and in experiment [5] was “inactive” throughout.

On to `Fc1cc(-c2cccc3ncc(-c4cnn(C5CCNCC5)c4)nc23)cc(F)c1CN1CCOCC1`, for which the Potency entry in experiment [2] and in experiment [5] was “inactive” in each case.

Consider `O=C1CCC[C@@H]2[C@H]3CCC[N+]4([O-])CCC[C@@H](CN12)[C@@H]34` (some centres not stated), for which the Potency entry in experiment [2] and in experiment [5] was “inactive” throughout.

With `COc1cc(-c2nn(C3CCC(N4CCN(C(C)=O)CC4)CC3)c3ncnc(N)c23)ccc1NC(=O)c1cc2ccccc2n1C` (configuration not stated), the Potency result in experiment [2] and in experiment [5] was “inactive” each time.

As for `CC(C)C[C@H](NC(=O)CNC(=O)c1cc(Cl)ccc1Cl)B(O)O`, the Potency entry in experiment [2] is “inactive”.

For `CC1(O)CC(c2nc(-c3ccc4ccc(-c5ccccc5)nc4c3)c3c(N)nccn23)C1` (configuration not stated), the Potency result in experiment [2] and in experiment [5] was “inactive” each time.

Regarding `O=c1[nH]c(=O)n(C2CCCO2)cc1F` (configuration not stated), the Potency result in experiment [2] is “inactive”.

With `CCCCOc1c(C(=O)c2c(F)cc(C)cc2F)cnc2n[nH]cc12`, the Potency result in experiment [2] and in experiment [5] was “inactive” throughout.

As to `O=C(Cc1ccc(-c2ccc(OCCN3CCOCC3)cc2)cn1)NCc1ccccc1`, the Potency result in experiment [2] and in experiment [5] was “inactive” each time.

In the case of `CC(C)(C)OC(=O)Nc1ccc(-c2cc(C(=O)NCCCCCCC(=O)NO)no2)cc1`, the Potency entry in experiment [2] is “inactive”.

For the compound `CCCn1c(=O)c2[nH]c(-c3cnn(Cc4cccc(C(F)(F)F)c4)c3)nc2n(CC)c1=O`, the Potency entry in experiment [2] and in experiment [5] was “inactive” throughout.

Take `CC(C)(O)CCc1ccc(OCc2cc(-c3cccc(OC(F)F)c3)c3ncccc3c2)cc1`: in experiment [2], the Potency result was “inactive”.
